# A selection: hits, their analogues and other compounds. The true share with any hit is near 11%.
# IMPase Li cell – IMPase inhibition in cells with lithium potentiation; Potency, µM (top dose mostly 59.4 µM), inactives show top-dose activity, negative = IMPase inhibition, hits mostly inhibitors; AID 1457; 210,000 compounds, 0.35% hits; CHO-M1 cells, IP1 TR-FRET (IP-One), carbachol + lithium; active means well fitted inhibition curve with a large enough effect; inconclusive means small, poorly fitted or top-dose-only effect; inactive means no such curve, though single readings can be large or run the other way;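 further: IP1 builds up when IMPase is blocked and the TR-FRET signal falls; potency means the concentration at half of the fitted maximal effect; plate controls were basal vehicle for no effect and high inhibitor control for full effect; nearly all actives have a fitted effect of over 50% in size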
#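 CHO cells stably expressing M1 receptor (2000/well) were cultured 16–30 h, then exposed to compounds with a small lithium addition for 30 min at 37C. IP1 was measured by TR-FRET competition; AC50 from Hill fits.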
# PNC assembly inh – blocks assembly of the perinucleolar compartment; PC3M PTB-GFP, PNC prevalence imaging, 16 h; hits give low values; activity change (PNC), negative = inhibition, % at 10 µM; 140,000 compounds, 3.1% hits; AID 2417;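 active means readout at or below -70, meaning at least 70% loss of cells showing the perinucleolar compartment, a nuclear body marking cancer cells; inconclusive means readout between -30 and a set limit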;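 further: plate controls were DMSO wells for no effect and camptothecin positive control wells for full effect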
#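 Compounds are pinned in duplicate onto adhered PC3M cells stably expressing GFP-tagged PTB and incubated 16 h at 37 C. Cells are then fixed, nuclei stained with Hoechst, and PNC-positive cells counted.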
# IMPase inh – cell-permeable inhibitors of inositol monophosphatase (IMPase); inhibition (IP1 accumulation), % at 46.1 µM; P97697; 120,000 tested, under 10 active; AID 901; CHO-M1 cells, IP1 accumulation, HTRF TR-FRET ratio; active means well fitted curve in the direction sought with a large enough effect in the signal ratio, not every such curve was filed as active; inconclusive means small, poorly fitted or top-dose-only effect, or a change in a side signal; inactive means no such curve, though single readings can be large or run the other way; the % refers to the signal ratio;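 further: cells stimulated with carbachol in lithium chloride buffer; plate controls were DMSO basal wells for no effect and reference inhibitor wells for full effect; higher means more IMPase inhibition seen as more IP1 and lower FRET ratio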
# Target sequence (P97697 whole entry, looked up): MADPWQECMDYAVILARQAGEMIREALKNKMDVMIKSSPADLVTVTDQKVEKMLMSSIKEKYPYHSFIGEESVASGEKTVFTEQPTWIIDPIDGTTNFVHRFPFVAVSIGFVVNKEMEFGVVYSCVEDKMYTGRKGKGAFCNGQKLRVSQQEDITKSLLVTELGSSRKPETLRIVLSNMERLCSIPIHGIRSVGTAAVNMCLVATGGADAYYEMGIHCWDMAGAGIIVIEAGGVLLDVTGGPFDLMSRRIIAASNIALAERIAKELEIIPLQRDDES
#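 CHO-M1 cells (CHO stably expressing M1 receptor), compound up to 46 uM final, stimulated with carbachol (50 uM as added) in buffer with 50mM LiCl, pH 7.4, 30 min at 37C. Cytosolic IP1 read by TR-FRET; AC50 from Hill fits.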
# HPGD block – inhibitors of human 15-hydroxyprostaglandin dehydrogenase (HPGD); AID 894; 150,000 compounds, 4.3% hits; Potency, µM, without a hit: top-dose activity change, negative = inhibition, most hits filed as inhibitors; P15428; purified HPGD, NADH fluorescence kinetic, PGE2 substrate; further: potency means the concentration at half of the fitted maximal effect
#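 NADH formation kinetics: reaction with 30 uM PGE2 and 1 mM NAD+ (final), 20 nM enzyme, Tris-HCl pH 8 with Tween 20, after 15 min compound preincubation at room temperature. Fluorescence change, last versus first of five reads.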
# ALDH1A1 inh – blocks purified human ALDH1A1 activity; 220,000 compounds, 7.3% hits; Purified ALDH1A1, NADH fluorescence, propionaldehyde substrate; Potency, µM (highest dose often 75.3 µM), without a hit: at the highest dose activity, negative = inhibition, hits mostly inhibitors; AID 1030;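 further: potency means the concentration at half of the fitted maximal effect; plate controls were no enzyme wells and a reference inhibitor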
# Target sequence (P00352 whole entry, looked up): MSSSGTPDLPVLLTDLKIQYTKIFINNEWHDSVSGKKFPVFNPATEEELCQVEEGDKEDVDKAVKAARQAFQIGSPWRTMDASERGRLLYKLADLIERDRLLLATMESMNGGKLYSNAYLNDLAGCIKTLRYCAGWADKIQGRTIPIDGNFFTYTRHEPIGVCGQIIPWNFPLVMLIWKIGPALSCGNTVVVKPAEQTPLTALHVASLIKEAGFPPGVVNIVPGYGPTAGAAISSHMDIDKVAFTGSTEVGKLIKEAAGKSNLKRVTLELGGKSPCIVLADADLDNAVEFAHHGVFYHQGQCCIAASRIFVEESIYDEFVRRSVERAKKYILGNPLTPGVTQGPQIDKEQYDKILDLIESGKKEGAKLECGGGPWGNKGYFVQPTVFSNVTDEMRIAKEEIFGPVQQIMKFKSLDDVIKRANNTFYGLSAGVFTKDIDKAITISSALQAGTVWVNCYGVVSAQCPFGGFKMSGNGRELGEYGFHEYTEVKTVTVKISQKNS
# Active calls of the source: *; ? = inconclusive; . = not tested or not shown; [ ] = another dose, or the depositor's remark. Unless noted, the call rests on the fitted dose curve; in most records, active means well fitted inhibition curve with a large enough effect (not every such curve was filed as active); inconclusive means small, poorly fitted or top-dose-only effect, or another doubt; inactive means no such curve, though single readings can be large or run the other way. Unless noted, on the % scale 0 is the no-effect control and ±100 the full control effect.
SMILES,IMPase Li cell,PNC assembly inh,IMPase inh,HPGD block,ALDH1A1 inh
O=C1c2ccccc2C(=O)C1(O)O,1.5%,.,.,-6.7%,1.19µM*
Cn1cnnc1SCC(=O)c1ccc2c(c1)CCCC2,6.8%[38.3 µM],16.8,5.6,-12.8%,31.6µM*
COc1cc(Cl)ccc1NC(=S)N(CCCN1CCOCC1)Cc1cn(C)c2ccccc12,6.1%,?,15.9,?,?
NC(N)=NC(N)=Nc1c(F)c(F)c(F)c(F)c1F,-1.0%,.,.,-6.8%,2.6%[13.5 µM]
CCSC(N)=Nc1ccc(C(F)(F)F)cc1,11.8%,.,8.7,-26.4%,?
Cn1cccc1CC(=O)N/N=C/c1cccc2ccccc12,2.8%,-14.0,-1.6,15.8µM*,?
Cc1ccccc1NC(=O)c1cc2c(-c3ccccc3)nn(-c3ccccc3)c2s1,.,.,-0.8,.,.
COc1cccc(NC(=O)/C(C#N)=C/c2c(C)n(Cc3ccccc3)c3ccccc23)c1,.,.,2.4,.,.
Cc1ccc(-c2nc(CS(=O)CC(=O)NC3CCC(C)CC3)c(C)o2)cc1 (configuration not stated),1.3%[38.3 µM],38.4,-0.4,-9.5%,?
CCOC(=O)c1ccc2c(c1)nc(SCC(=O)N1CCCCC1)n2CC,?,-11.0,1.2,5.01µM*,?
CCCCOc1ccc([N+](=O)[O-])cc1C(=O)O,1.6%,.,.,.,4.9%
Cc1c(C(=O)N2CCc3ccccc3C2)sc2nc(-c3ccccc3)cn12,33.3%[38.3 µM],15.3,9.3,7.08µM*,?
CS(=O)(=O)N1N=C(c2cccs2)CC1c1ccco1 (configuration not stated),2.9%,.,.,.,20µM*
C=CCOc1c2ccc(C(=O)NCc3ccc(OC)cc3)cc2nn1C,?,-109.4*,-2.5,?,?
CC(=O)C1=C(O)C=C2Oc3c(C(C)=O)c(O)c(C)c(O)c3C2(C)C1=O (configuration not stated),7.4%,.,.,-4.7%,-4.5%
c1ccc(Cc2nnc(-c3ccccc3)o2)cc1,-1.2%[38.3 µM],?,8.7,7.94µM*,-2.3%
O=C(OCc1nnc(-c2ccccc2)o1)c1ccc(S(=O)(=O)NCc2ccco2)cc1,22.9%[38.3 µM],27.4,-6.6,11.2µM*,15.5%
Cc1cccc(C)c1-n1nnnc1-c1cnccc1C(F)(F)F,.,.,.,.,20µM*
O=C1O/C(=C\Br)CC[C@@H]1c1cccc2ccccc12,.,.,7.2,.,.
COc1ccc(/C=C/c2ccncc2)cc1OC,4.6%,-96.7*,?,?,?
CC[C@H]1[C@@H]2C=C[C@@H]3[C@H]4C/C=C\C(=O)NCCC[C@@H]5NC(=O)C(=C5O)C(=O)CC[C@@H]4C[C@@H]3[C@H]2C[C@H]1C,-5.1%,.,.,.,-0.7%
O=S(=O)(c1ccc2c(c1)OCCO2)N1CCN(c2cccc(Cl)c2)CC1,18.2%[38.3 µM],-26.9,11.8,-12.7%,?
O=C(Nc1ccccc1)O/N=C/c1ccccc1Cl,39.4%[38.3 µM],30.4,-7.6,39.8µM*,?
Nc1nnc(CCC2CCCCC2)s1,-3.1%[38.3 µM],39.9,-0.1,-6.0%,-6.1%
Cc1ccc2cccc(S(=O)(=O)N3CCCc4ccccc43)c2n1,3.6%,.,.,.,5.8%
SMILES,IMPase Li cell,PNC assembly inh,IMPase inh,HPGD block,ALDH1A1 inh
COC(=O)c1ccc(-n2nnnc2SC)cc1,-6.0%[38.3 µM],0.8,-4.8,12.6µM*,28.2µM*
CC(C)COC(=S)Nc1ccccc1,-6.0%[38.3 µM],3.1,-0.4,11.2µM*,25.1µM*
S=c1[nH]nc(COc2ccccc2)n1Cc1ccccc1,23.1%,51.5,.,?,11.2µM*
O=C(O)[C@@H]1CCCN1Cc1cc2ccccc2c2ccccc12,-6.1%,.,.,-8.9%,-5.4%[13.5 µM]
CCC1CCCCN1C(=O)c1sc2ncnc(N(CC)CC)c2c1C (configuration not stated),3.4%,.,.,.,-0.4%
CC(OC(=O)Cc1coc2cc3c(cc12)CCC3)C(=O)NCc1ccc2c(c1)OCO2 (configuration not stated),28.3%[38.3 µM],-29.2,11.0,-8.2%,9.0%
O=C(Nc1c(C(=O)O)[nH]c2ccccc12)NC1CCCCC1,-12.0%[38.3 µM],-100.0*,0.9,?,?
CCOC(=O)c1nnn(CC(=O)Nc2cc(F)ccc2F)c1C(=O)OCC,0.8%[38.3 µM],47.0,?,-15.1%,14.9%
CCC(C)(C)NC(=O)C(c1ccncc1)N(Cc1cccs1)C(=O)Cn1nnc2ccccc21 (configuration not stated),-8.2%[38.3 µM],-0.8,2.4,-12.0%,-3.9%
CCCCC(=O)Nc1ccc(C(=O)N2CCN(C)CC2)cc1,-2.3%,22.9,-1.1,14.1µM*,?
Cc1nn(C)cc1C(C(=O)NC1CCCCC1)N(C(=O)Cc1cccs1)c1ccc(Cl)cc1 (configuration not stated),4.1%,117.2,.,-3.3%,14.0%
CCOc1ccc(/C=C2/SC(=S)N(n3c(C)ccc3C)C2=O)cc1,22.6%[38.3 µM],?,8.0,-4.4%,?
C/C(=N\N1C(=O)CSC1=S)c1ccc(Br)cc1,14.7%,.,.,.,25.1µM*
O=C(NC(=S)Nc1ccc(S(=O)(=O)N2CCCCC2)cc1)c1ccccc1,38.8%[38.3 µM],?,?,-15.6%,9.46µM*
O=C1NCCN1C(=O)N(c1ccccc1)c1ccccc1,-10.2%[38.3 µM],-124.4*,-3.6,-8.2%,?
CSCCC=O,8.1%,.,.,-3.8%,-13.1%
COC(=O)N[C@@H](/C=C/c1ccccc1)/C(C(=O)OC)=C(\C)NCc1ccccc1,12.1%,.,.,-12.3%,-0.1%
Cc1ccc(S(=O)(=O)NC2CCCc3ccccc32)cc1C (configuration not stated),6.0%[38.3 µM],-17.6,-3.8,-21.4%,10µM*
Cc1ccc(S(=O)(=O)NCCOC(=O)Nc2sc(=S)n(C)c2C)cc1,-14.0%[38.3 µM],-6.4,0.1,-29.1%,?
O=C(c1ccco1)N1N=C(c2cccs2)CC1c1ccc(F)cc1 (configuration not stated),29.6%[38.3 µM],?,9.0,-22.7%,20µM*
N/C(Cc1ccc(Cl)cc1Cl)=N\OC(=O)Cc1cccs1,-6.5%,-123.8*,.,-25.7%,3.6%
O=C(CSc1nnc(SCc2ccc(Cl)cc2)s1)N/N=C/c1c[nH]c2ccccc12,-0.7%,-82.5*,.,-18.1%,-1.3%
COc1ccc(C(=O)c2no[n+]([O-])c2C(=O)c2ccc(OC)cc2)cc1,-1.4%[38.3 µM],16.1,0.2,?,1µM*
CCOC(=O)CC(C(=O)OCC)P(=O)(c1ccccc1)c1ccccc1 (configuration not stated),-3.4%[38.3 µM],-22.9,3.4,-3.5%,10µM*
Cc1cc(C)nc(SC2c3cccc4cccc(c34)C2NS(=O)(=O)c2ccccc2)n1 (configuration not stated),13.6%,-30.0,.,-11.8%,?
CCn1c(SCc2nc3cc(OC)c(OC)cc3c(=O)[nH]2)nc2ccccc21,14.1%,.,.,.,-3.3%
CCCc1cc(=O)oc2cc(C)c(CN3CCCC3)c(O)c12,1.8%[38.3 µM],-14.4,-5.2,-13.3%,35.5µM*
COc1ccc(C(=O)N2CCN(Cc3cc(OC)c(O)c(OC)c3)CC2)cc1OC,.,-86.7*,12.4,.,22.4µM*
Nc1nc2ncc(=O)[nH]c2c(=O)[nH]1,-13.3%,.,.,?,?
O=C(COc1ccc(Cl)cc1Cl)NC(=O)N1CCCCC1,23.6%[38.3 µM],-22.7,0.6,15.8µM*,4.0%
